Only some compounds are listed: those with a hit (about 3.7% of all), similar ones and a draw of the others.
Kir21 inh = inhibitors of mouse Kir2.1 inward-rectifier potassium channel; P35561; B-score at 10 µM; 310,000 compounds, 0.85% hits; HEK293-Kir2.1, FluxOR thallium flux fluorescence; hits give low values;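 active = fluorescence ratio B-score at or below minus 3 SD of library scores, with starting-brightness B-score within 2 SD, cut at about -4.2 in these data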;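 also: channel flux triggered by added potassium and thallium sulfate stimulus; B-score of peak minus minimum fluorescence over baseline after thallium stimulus; more negative B-score means stronger Kir2.1 block with less thallium influx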
CHT inh = human CHT choline transport inhibition | 310,000 compounds, 0.86% hits | Q9GZV3 | CHT-expressing cells, membrane potential dye, choline response; hits give low values | B-score at 10 µM;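 active = B-score over 3 SD under the library average, and starting fluorescence ratio not unusually high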;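 also: choline stimulus applied at its EC90 after an EC20 pre-addition; B-score computed on integrated fluorescence ratio after choline addition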
CHT PAM = allosterically activates the human high affinity choline transporter; Q9GZV3; CHT-expressing cells, membrane potential dye, choline EC20; hits give high values; LV-AA mutant CHT in HEK293 cells; B-score at 10 µM; 310,000 compounds, 0.49% hits;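 active = initial fluorescence not abnormally high and integrated response B-score, plate-corrected, over 3 SD above library mean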
TMEM16A inh = inhibitors of mouse TMEM16A calcium-activated chloride channel. Q8BHY3. HEK293 TMEM16A/YFP iodide influx fluorescence, ionomycin. normalized B-score (activity score, 25-100; higher = stronger inhibition) at 10 µM. 310,000 compounds, 1.2% hits. AID 588511;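 active = ratio plate-corrected score three or more library SD toward inhibition, starting fluorescence score within five deviations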;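 also: score derived from kinetic fluorescence span divided by baseline fluorescence per well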
ANO1 activ = mouse TMEM16A channel activation, primary screen | Q8BHY3 | B-score at 10 µM | HEK293 TMEM16A/YFP-H148Q/I152L, iodide quench fluorescence; hits give low values | AID 623877 | 340,000 compounds, 0.3% hits;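 active = fluorescence-ratio B-score plate-corrected deviation score at least 3 library SD below zero, with starting fluorescence score within 5 deviations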;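 also: channel opened by trigger with iodide after compound preincubation; score built on the fluorescence ratio of max minus min over baseline; more negative score means more quench and so TMEM16A activation or potentiation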
GPR7 antag = antagonists of human GPR7 (neuropeptides B/W receptor 1); AID 1861; inhibition, % at 4.4 µM; GPR7-expressing cells, fluorescence antagonist assay; 290,000 compounds, 1.1% hits; in the data active = inhibition above about 16%, passing the limit was not always enough;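 also: cells stimulated with the agonist NPW; 0% = agonist with vehicle and 100% = vehicle without agonist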
Target sequence (P48145 whole entry, looked up): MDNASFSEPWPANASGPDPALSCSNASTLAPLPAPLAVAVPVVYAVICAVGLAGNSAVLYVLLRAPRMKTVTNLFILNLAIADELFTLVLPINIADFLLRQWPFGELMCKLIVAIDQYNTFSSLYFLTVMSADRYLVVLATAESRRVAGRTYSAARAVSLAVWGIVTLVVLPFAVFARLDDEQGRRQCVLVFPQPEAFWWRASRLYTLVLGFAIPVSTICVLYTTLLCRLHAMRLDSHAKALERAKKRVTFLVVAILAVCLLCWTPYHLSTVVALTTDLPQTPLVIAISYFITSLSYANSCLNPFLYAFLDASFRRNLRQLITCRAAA
CHT block conf = confirmation of human choline transporter CHT inhibitors; shares compounds with CHT inh; CHT-expressing cells, choline membrane potential dye; LV-to-AA substituted CHT, HEK293 cells; CHT activity remaining % of control (hits give low values), % at 10 µM; 2,400 compounds, 70% hits; AID 493221;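 active = choline transporter activity left, mean of duplicates at 10 µM, below buffer-only control mean minus 3 SD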;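 also: depolarization triggered by choline at its EC90 following an EC20 pre-addition; 0% = hemicholinium-3 full block and 100% = buffer-only control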
HEK293 CHT ctr = activity in parental HEK293 cells lacking CHT | AID 493222 | 2,400 compounds, 4% hits | shares compounds with CHT inh | membrane potential dye, choline response; active = decrease or increase beyond buffer ±3SD | membrane potential ratio readout (active if shifted either direction beyond buffer ±3SD; no single direction) at 10 µM;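 also: parental cells lack the transporter so any hit is non-specific; ratio is peak minus trough fluorescence over baseline after EC90 choline challenge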
An asterisk follows results filed as active; i = inactive; x = not tested or not shown.

SMILES | Kir21 inh | CHT inh | CHT PAM | TMEM16A inh | ANO1 activ | GPR7 antag | CHT block conf | HEK293 CHT ctr
CCc1nnc(NS(=O)(=O)c2ccc(NC(=O)c3ccccc3)cc2)s1 | -0.27 | i | i | i | i | -9 | x | x
Cc1cc(C)nc(N2N=C(CSc3ccc(Cl)cc3)CC2=O)n1 | 0.98 | -5* | i | i | i | -17 | 42%* | i
O=C1c2ccccc2-c2cccnc21 | -0.47 | -6.8* | i | i | i | -10 | 37%* | i
O=C(CCC(=O)N1CCOc2ccc(Cl)cc21)NCCCN1CCN(c2ccccc2F)CC1 | -2 | i | i | i | i | 4 | x | x
Cc1cccc(N2CCN(C(=O)Cc3c(C(=O)O)[nH]c4ccc(Cl)cc34)CC2)c1C | 0.77 | -11* | i | i | i | -12 | 56%* | i
CN(Cc1ccc(Cl)cc1)C(=O)c1ccccc1SCC(=O)N1CCCC1 | x | x | x | x | i | x | x | x
Brc1ccccc1OCCNCc1ccccc1 | -1.3 | i | i | i | i | 7 | x | x
CCOC(=O)N1CCN(C(=O)CCCn2c(=O)[nH]c3ccccc3c2=O)CC1 | 1.7 | -5.9* | i | i | i | -1 | 5.0%* | i
CC(Oc1ccc(Cl)cc1Cl)C(=O)Nc1ccc(S(=O)(=O)Nc2cnc3ccccc3n2)cc1 (stereo not given) | -0.17 | -9.9* | i | 100* | x | -12 | 46%* | i
CC(=O)Nc1c(C)ccc(CNC(=O)COc2cc(C)ccc2C)c1C | -1.5 | i | i | i | i | -12 | x | x
CCOC(=O)c1ccc(CC(=O)c2ccc(O)cc2O)o1 | -0.26 | -6* | i | i | i | -8 | 68%* | i
O=C(O)CC1=C(Nc2ccccc2)C(=O)N(c2ccccc2)C1c1ccc(Br)cc1 (stereo not given) | 0.44 | -5.9* | i | i | i | -2 | 25%* | i
CCCN(CC(=O)Nc1ccc(F)c(F)c1F)C(=O)Cn1c(=O)cnc2ccccc21 | -1.2 | -11* | i | i | i | x | 8.6%* | i
O=C(NCC(c1cccnc1)N1CCN(c2ccccc2F)CC1)c1cccc(Cl)c1 (stereo not given) | 2.3 | -6.9* | i | i | i | 1 | i | i
CC(C)Cn1c(N)c(C(=O)COC(=O)CCNS(=O)(=O)c2ccccc2)c(=O)n(C)c1=O | 0.01 | -6.3* | i | 25* | i | x | 38%* | i
Cc1cccc(Nc2c(F)c(F)c(F)c(F)c2C(=O)O)c1 | -0.85 | i | i | i | i | -10 | x | x
Cc1cc(C)nc(SCc2cc(=O)c(OC(=O)c3ccco3)co2)n1 | -0.84 | -6.1* | i | i | i | 6 | 17%* | i
Cc1ccc(CNC(=O)N[C@@H](Cc2ccccc2)C(=O)O)cc1 | -1.5 | -16* | i | i | i | -9 | 60%* | i
Cc1nn(CC(=O)Nc2c(C)n(C)n(-c3ccccc3)c2=O)c(C)c1[N+](=O)[O-] | 1.3 | i | i | i | i | 6 | x | x
O=C(NCc1nnc(SCc2ccc(F)cc2)n1-c1ccc(F)cc1)C12CC3CC(CC(C3)C1)C2 | -1 | i | i | i | i | 14 | x | x
CCC1CCCCN1CCCNC(=O)c1cn(CC)c2ccc(S(=O)(=O)N(C)C3CCCCC3)cc2c1=O (stereo not given) | -1.5 | -8.3* | i | i | i | 15 | 50%* | 2.8*
c1cc(Nc2ncnc3sccc23)cc(-c2nnc3n2CCCCC3)c1 | -0.46 | -6* | i | i | i | -8 | 57%* | i
CCOC(=O)N1CCN(C(=O)C(c2ccccc2)c2ccccc2)CC1 | 2 | -6.5* | i | i | i | 1 | i | -11*
O=C(CNC(=O)COc1ccccc1)NCc1ccccc1F | 0.53 | i | i | i | i | -11 | x | x
COc1ccc(CN(C(=O)c2ccco2)c2ccccc2)cc1 | -4.2* | -5* | i | i | i | 14 | i | i
SMILES | Kir21 inh | CHT inh | CHT PAM | TMEM16A inh | ANO1 activ | GPR7 antag | CHT block conf | HEK293 CHT ctr
NC(=O)CC(NC(=O)c1ccc(Br)cc1)c1ccc(N2CCCCCC2)c([N+](=O)[O-])c1 (stereo not given) | 0 | -7.7* | i | i | i | -1 | 59%* | i
COc1cccc([C@@H]2CC=C(C(=O)O)[C@H](c3ccccc3F)N2S(=O)(=O)c2ccc(C)cc2)c1 | x | i | i | i | i | x | x | x
NS(=O)(=O)c1ccc(NC(=O)CN2CCN(S(=O)(=O)c3ccc(F)cc3)CC2)cc1 | -0.04 | i | i | i | i | -6 | x | x
COc1ccccc1N1CCN(C2CCCN(C(=O)Cn3cccn3)C2)CC1 (stereo not given) | 0.13 | i | i | i | i | -3 | x | x
O=c1[nH]c(C2CC2)nc2sc3c(c12)CCCC3 | -0.03 | i | i | i | i | 4 | x | x
CCN1CCC(Nc2ccnc3cc(Cl)ccc23)CC1 | 0 | -6.6* | i | i | i | -1 | i | 4.2*
FC(F)(Cl)c1nnc2ccc(Cl)nn12 | 0.1 | i | i | i | i | -15 | x | x
CC1CCCN(C(=O)C2CCC(CNc3c(N4CCCCC4)c(=O)c3=O)CC2)C1 (stereo not given) | -1.6 | -6* | i | i | i | -4 | i | i
Cc1ccc(-c2cc(C(=O)NCCCn3ccnc3)c3cc(Br)ccc3n2)o1 | x | -9.2* | i | i | i | -6 | 24%* | i
COc1ccc(N(CCCN2C(=O)c3cccc4cccc(c34)C2=O)C(=O)c2ccncc2)cc1 | -1.3 | -5.8* | i | i | i | -2 | 69%* | i
CC1CN(C(=O)CCC(=O)NC(C)c2ccccc2)c2cc(Cl)ccc2O1 (stereo not given) | -1 | i | i | i | i | 6 | 24%* | i
Cc1nc2ccccc2n1CSc1ccccc1 | -0.45 | i | i | i | i | -6 | i | i
Cc1nnc(SCc2nc3scc(-c4ccccc4)c3c(=O)[nH]2)s1 | -0.7 | i | i | i | i | -15 | x | x
O=C(CNC(=O)[C@@H]1Cc2ccccc2CN1)Nc1ccc2c(c1)OCCO2 | 1.4 | i | i | i | i | 6 | x | x

Screening data deposited in PubChem by several laboratories.
